# Changes are numbered by the printed parent chain.
# What was measured:
# Experiment in all cases: PBM; 200 nM protein, PBS
# Conditions in all cases: dsDNA, one strand shown
# [1] = target: CRX (Homo sapiens, UniProt O43186 26-111)
# [2] = target: CRX (Homo sapiens, UniProt O43186 26-111, E42D)
# [3] = target: PITX2 (Homo sapiens, UniProt Q99697 72-157)
# [4] = target: CRX (Homo sapiens, UniProt O43186 26-111, R41L)
# [5] = target: T1, NKX2-6 (Homo sapiens, UniProt A6NCS4 118-204)
# T1 sequence: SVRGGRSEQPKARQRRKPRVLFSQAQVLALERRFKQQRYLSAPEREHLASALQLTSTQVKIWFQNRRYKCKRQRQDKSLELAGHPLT
# [6] = target: T2, NKX2-6 (Homo sapiens, UniProt A6NCS4 118-204, F151L)
# T2 sequence: T1 sequence with F34L
# [7] = target: ALX3 (Homo sapiens, UniProt O95076 139-225, N203Q)
# Sequence of ALX3 (Homo sapiens, UniProt O95076 139-225, N203Q) (O95076 139-225 N203Q): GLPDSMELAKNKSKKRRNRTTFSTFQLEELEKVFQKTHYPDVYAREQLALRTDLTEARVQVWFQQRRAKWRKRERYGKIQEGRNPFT
# [8] = target: ALX3 (Homo sapiens, UniProt O95076 139-225)
# Sequence of ALX3 (Homo sapiens, UniProt O95076 139-225) (O95076 139-225): as the sequence (O95076 139-225 N203Q) above, with Q65N counted along it
# [9] = target: ALX3 (Homo sapiens, UniProt O95076 139-225, L168Q)
# Sequence of ALX3 (Homo sapiens, UniProt O95076 139-225, L168Q) (O95076 139-225 L168Q): as the sequence (O95076 139-225 N203Q) above, with L30Q, Q65N counted along it
# [10] = target: ALX3 (Homo sapiens, UniProt O95076 139-225, L168V)
# Sequence of ALX3 (Homo sapiens, UniProt O95076 139-225, L168V) (O95076 139-225 L168V): as the sequence (O95076 139-225 N203Q) above, with L30V, Q65N counted along it
# [11] = target: ALX3 (Homo sapiens, UniProt O95076 139-225, N203S)
# Sequence of ALX3 (Homo sapiens, UniProt O95076 139-225, N203S) (O95076 139-225 N203S): as the sequence (O95076 139-225 N203Q) above, with Q65S counted along it
# [12] = target: MSX2 (Homo sapiens, UniProt P35548 130-214, R199I)
# Sequence of MSX2 (Homo sapiens, UniProt P35548 130-214, R199I) (P35548 130-214 R199I): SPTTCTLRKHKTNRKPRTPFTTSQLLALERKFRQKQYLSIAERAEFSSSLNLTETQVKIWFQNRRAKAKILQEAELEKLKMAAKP
# [13] = target: MSX2 (Homo sapiens, UniProt P35548 130-214)
# Sequence of MSX2 (Homo sapiens, UniProt P35548 130-214) (P35548 130-214): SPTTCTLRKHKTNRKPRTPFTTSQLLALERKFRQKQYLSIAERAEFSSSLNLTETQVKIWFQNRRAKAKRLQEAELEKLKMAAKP
# [14] = target: MSX2 (Homo sapiens, UniProt P35548 130-214, F161Y)
# Sequence of MSX2 (Homo sapiens, UniProt P35548 130-214, F161Y) (P35548 130-214 F161Y): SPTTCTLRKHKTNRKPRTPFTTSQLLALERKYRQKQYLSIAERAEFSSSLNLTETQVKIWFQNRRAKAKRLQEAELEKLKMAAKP
# Sequence of CRX (Homo sapiens, UniProt O43186 26-111) (O43186 26-111): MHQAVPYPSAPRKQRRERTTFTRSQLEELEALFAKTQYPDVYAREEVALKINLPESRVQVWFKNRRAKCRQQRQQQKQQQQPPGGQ
# Sequence of CRX (Homo sapiens, UniProt O43186 26-111, R41L) (O43186 26-111 R41L): as the sequence (O43186 26-111) above, with R16L counted along it
# Sequence of CRX (Homo sapiens, UniProt O43186 26-111, E42D) (O43186 26-111 E42D): as the sequence (O43186 26-111) above, with E17D counted along it
sequence,measurement,setting,value
GGGATTAA,binding signal,[1],"13.7 upbm affinity estimate (log intensity, higher = more binding, comparable within an allelic series)"
same,binding signal,[2],"13.8 upbm affinity estimate (log intensity, higher = more binding, comparable within an allelic series)"
same,binding signal,[3],"13.6 upbm affinity estimate (log intensity, higher = more binding, comparable within an allelic series)"
same,binding signal,[4],"13.7 upbm affinity estimate (log intensity, higher = more binding, comparable within an allelic series)"
ATAATCCG,binding signal,[1],"13.7 upbm affinity estimate (log intensity, higher = more binding, comparable within an allelic series)"
same,binding signal,[2],"13.8 upbm affinity estimate (log intensity, higher = more binding, comparable within an allelic series)"
same,binding signal,[3],"13.3 upbm affinity estimate (log intensity, higher = more binding, comparable within an allelic series)"
same,binding signal,[4],"13.9 upbm affinity estimate (log intensity, higher = more binding, comparable within an allelic series)"
GGATTAAA,binding signal,[1],"13.5 upbm affinity estimate (log intensity, higher = more binding, comparable within an allelic series)"
same,binding signal,[2],"13.6 upbm affinity estimate (log intensity, higher = more binding, comparable within an allelic series)"
same,binding signal,[3],"13.3 upbm affinity estimate (log intensity, higher = more binding, comparable within an allelic series)"
same,binding signal,[4],"13.4 upbm affinity estimate (log intensity, higher = more binding, comparable within an allelic series)"
GGCTTAAC,binding signal,[1],"12.7 upbm affinity estimate (log intensity, higher = more binding, comparable within an allelic series)"
same,binding signal,[2],"12.6 upbm affinity estimate (log intensity, higher = more binding, comparable within an allelic series)"
same,binding signal,[3],"12.7 upbm affinity estimate (log intensity, higher = more binding, comparable within an allelic series)"
same,binding signal,[4],"12.1 upbm affinity estimate (log intensity, higher = more binding, comparable within an allelic series)"
CGTCTGTC,binding signal,[1],"8.37 upbm affinity estimate (log intensity, higher = more binding, comparable within an allelic series)"
same,binding signal,[2],"8.33 upbm affinity estimate (log intensity, higher = more binding, comparable within an allelic series)"
same,binding signal,[5],"9.53 upbm affinity estimate (log intensity, higher = more binding, comparable within an allelic series)"
same,binding signal,[6],"9.5 upbm affinity estimate (log intensity, higher = more binding, comparable within an allelic series)"
same,binding signal,[4],"8.42 upbm affinity estimate (log intensity, higher = more binding, comparable within an allelic series)"
CGACTCGC,binding signal,[1],"8.13 upbm affinity estimate (log intensity, higher = more binding, comparable within an allelic series)"
same,binding signal,[2],"8.24 upbm affinity estimate (log intensity, higher = more binding, comparable within an allelic series)"
same,binding signal,[7],"7.77 upbm affinity estimate (log intensity, higher = more binding, comparable within an allelic series)"
same,binding signal,[8],"7.61 upbm affinity estimate (log intensity, higher = more binding, comparable within an allelic series)"
same,binding signal,[9],"7.85 upbm affinity estimate (log intensity, higher = more binding, comparable within an allelic series)"
same,binding signal,[10],"7.71 upbm affinity estimate (log intensity, higher = more binding, comparable within an allelic series)"
same,binding signal,[4],"8.21 upbm affinity estimate (log intensity, higher = more binding, comparable within an allelic series)"
same,binding signal,[11],"7.81 upbm affinity estimate (log intensity, higher = more binding, comparable within an allelic series)"
CGCGCCAG,binding signal,[1],"8.61 upbm affinity estimate (log intensity, higher = more binding, comparable within an allelic series)"
same,binding signal,[2],"8.52 upbm affinity estimate (log intensity, higher = more binding, comparable within an allelic series)"
same,binding signal,[12],"9.5 upbm affinity estimate (log intensity, higher = more binding, comparable within an allelic series)"
same,binding signal,[13],"9.73 upbm affinity estimate (log intensity, higher = more binding, comparable within an allelic series)"
same,binding signal,[14],"9.71 upbm affinity estimate (log intensity, higher = more binding, comparable within an allelic series)"
same,binding signal,[4],"8.44 upbm affinity estimate (log intensity, higher = more binding, comparable within an allelic series)"
GGATTAGA,binding signal,[1],"13.3 upbm affinity estimate (log intensity, higher = more binding, comparable within an allelic series)"
same,binding signal,[2],"13.2 upbm affinity estimate (log intensity, higher = more binding, comparable within an allelic series)"
same,binding signal,[3],"13.1 upbm affinity estimate (log intensity, higher = more binding, comparable within an allelic series)"
same,binding signal,[4],"13.1 upbm affinity estimate (log intensity, higher = more binding, comparable within an allelic series)"
GAGACTGC,binding signal,[1],"8.28 upbm affinity estimate (log intensity, higher = more binding, comparable within an allelic series)"
same,binding signal,[2],"8.22 upbm affinity estimate (log intensity, higher = more binding, comparable within an allelic series)"
same,binding signal,[7],"7.74 upbm affinity estimate (log intensity, higher = more binding, comparable within an allelic series)"
same,binding signal,[8],"7.6 upbm affinity estimate (log intensity, higher = more binding, comparable within an allelic series)"
same,binding signal,[9],"7.71 upbm affinity estimate (log intensity, higher = more binding, comparable within an allelic series)"
same,binding signal,[10],"7.72 upbm affinity estimate (log intensity, higher = more binding, comparable within an allelic series)"
same,binding signal,[4],"8.35 upbm affinity estimate (log intensity, higher = more binding, comparable within an allelic series)"
same,binding signal,[11],"7.73 upbm affinity estimate (log intensity, higher = more binding, comparable within an allelic series)"
ATGGATTA,binding signal,[1],"13.2 upbm affinity estimate (log intensity, higher = more binding, comparable within an allelic series)"
same,binding signal,[2],"13.2 upbm affinity estimate (log intensity, higher = more binding, comparable within an allelic series)"
same,binding signal,[3],"13.2 upbm affinity estimate (log intensity, higher = more binding, comparable within an allelic series)"
same,binding signal,[4],"13 upbm affinity estimate (log intensity, higher = more binding, comparable within an allelic series)"

# — article PMC11006913
